Results filed as inconclusive are left out. Entries that show only a call come without a potency. The source made the active and inactive calls. Calls come from the whole dose curve; as a rule, active = well fitted activation curve with a large enough effect in the repeat runs; inconclusive = weak or mixed curves; inactive = no such curve, though single readings can be large or run the other way.
Test: qHTS assay for small molecules that induce genotoxicity in human embryonic kidney cells expressing luciferase-tagged ATAD5 (AID 651632); note: nearly all actives have a fitted effect of over 15% in size
Settings: HEK293T ATAD5-luciferase induction, 16 h; series mostly up to 83.3 µM
Description: U.S. Tox21 Program National Center for Advancing Translational Sciences [NCATS] NIH Chemical Genomics Center [NCGC] U.S. Environmental Protection Agency [EPA] National Institutes of Environmental Health Sciences [NIEHS] National Toxicology Program [NTP] U.S. Food and Drug Administration [FDA] Tox21 Assay Overview: As cancer cells divide rapidly and during every cell division they need to duplicate their genome by DNA replication. The failure to do so results in the cancer cell death. Based on this concept, many chemotherapeutic agents were developed but have limitations such as low efficacy and severe side effects etc. A new cell based assay was developed to find the compounds that effectively block DNA replication either by directly damaging DNA or by inhibiting other cellular mechanisms. Enhanced Level of Genome Instability Gene 1 (ELG1; human ATAD5) protein levels increase in response to various types of DNA damage. Using a luciferase reporter-gene tagged with ATAD5, a cell-based assay [developed by Kyungjae Myung, NHGRI, NIH] was used to measure the induction of ATAD5 in human embryonic kidney cells (HEK293T). So, increase in luciferase activity can be used to identify the compounds that cause genetic stress.
Tox21 Assay Protocol Summary: For genotoxicity screening, 2,000 cells in 5 uL/well were dispensed into white, solid-bottom 1536-well plates using a Multidrop Combi (Thermo Scientific) dispenser. Following transfer of 23 nL compound or DMSO vehicle by a pin tool, the plates were incubated 16 hr at 37C and 5% CO2. 5 ul Amplite (AAT Bioquest, Inc.) was then added to each plate and following 30 min incubation at room temperature, luciferase activity was quantified on a ViewLux CCD-based plate reader.
In the case of `COc1cc(OC)nc(NC(=O)NS(=O)(=O)c2ncccc2C(=O)N(C)C)n1`, the Potency is reported as “inactive”.
For `Cc1ncc(CNC(=O)N(CCCl)N=O)c(N)n1`, the Potency was “inactive”.
With `COC(=O)c1ccccc1S(=O)(=O)NC(=O)N(C)c1nc(C)nc(OC)n1` the Potency was “inactive”.
For `COc1ccc2c(c1OC)CN1CCc3cc4c(cc3C1C2)OCO4` (stereo not given), the Potency was “inactive”.
With `CS(=O)(=O)c1cc(C(F)(F)F)ccc1C(=O)c1cnoc1C1CC1` the Potency was “inactive”.
With `Oc1c(Cl)cccc1Cl` the Potency was “inactive”.
With `O=C(Nc1ccccc1)N(Cc1ccc(Cl)cc1)C1CCCC1` the Potency was “inactive”.
With `O=[N+]([O-])c1ccc2c3c(cccc13)CC2` the Potency was “inactive”.
For `O=C(O)c1ccc2[nH]cc(CCCCN3CC=C(c4ccccc4)CC3)c2c1`, the Potency was “inactive”.
For `COC(=O)C(c1ccccc1)C1CCCCN1` (stereo not given), the Potency was “inactive”.
With `CCCCOC(=O)c1ccccc1C(=O)O` the Potency was “inactive”.
For `CNC(=O)Oc1ccc(N(C)C)c(C)c1`, the Potency was “inactive”.
For `CCCCc1c(C)nc(NCC)[nH]c1=O`, the Potency was “inactive”.
For `CCN(Cc1ccc(Cl)nc1)/C(=C/[N+](=O)[O-])NC`, the Potency was “inactive”.
With `O=C1CN=C(c2ccccc2)c2cc([N+](=O)[O-])ccc2N1` the Potency was “inactive”.
For `CCCCCCI`, the Potency was “inactive”.
With `CNC(=O)O/N=C(\C)SC` the Potency was “inactive”.
With `Cc1cccc(C#N)c1` the Potency was “inactive”.
In the case of `CCCSP(=O)(OCC)Oc1ccc(Br)cc1Cl` (stereo not given), the Potency is reported as “inactive”.
With `C=CCC1=C(C)[C@@H](OC(=O)[C@@H]2[C@@H](C=C(C)C)C2(C)C)CC1=O` the Potency was “inactive”.
For `Cc1cc(C)nc(Nc2ccccc2)n1`, the Potency was “inactive”.
For `C=C(C)[C@@H]1CC=C(C=O)CC1`, the Potency was “inactive”.
In the case of `Nc1cnn(-c2ccccc2)c(=O)c1Cl`, the Potency is reported as “inactive”.
For `Nc1c(Br)cc([N+](=O)[O-])cc1[N+](=O)[O-]`, the Potency was “inactive”.
In the case of `N#Cc1c(Cl)cccc1Cl`, the Potency is reported as “inactive”.
In the case of `BrCCCCCCBr`, the Potency is reported as “inactive”.
With `CSc1ccc(C(=O)C(C)(C)N2CCOCC2)cc1` the Potency was “inactive”.
In the case of `CCOP(=S)(OCC)SCSc1ccc(Cl)cc1`, the Potency is reported as “inactive”.
In the case of `ClC(Cl)(Cl)C(Cl)(Cl)Cl`, the Potency is reported as “inactive”.
With `CC(Oc1ccc(Oc2ncc(C(F)(F)F)cc2Cl)cc1)C(=O)O` (stereo not given) the Potency was “inactive”.
In the case of `CSc1nc(N=[N+]=[N-])nc(NC(C)C)n1`, the Potency is reported as “inactive”.
For `CCCCc1ccc(O)cc1`, the Potency was “inactive”.
In the case of `CCOP(=S)(Oc1cnc(C(C)(C)C)nc1)OC(C)C` (stereo not given), the Potency is reported as “inactive”.
With `CC1(C(=O)Nc2ccc(O)c(Cl)c2Cl)CCCCC1` the Potency was “inactive”.
With `CC(C1CC1)C(O)(Cn1cncn1)c1ccc(Cl)cc1` (stereo not given) the Potency was “inactive”.
For `CC(C)NCC(O)c1ccc(N)c(C#N)c1` (stereo not given), the Potency was “inactive”.
With `C[C@]1(O)CC[C@H]2[C@@H]3CCC4=CC(=O)CC[C@]4(C)[C@@]3(F)[C@@H](O)C[C@@]21C` the Potency was “inactive”.
For `CCN(CC)C(=O)[C@@H]1C=C2c3cccc4[nH]cc(c34)C[C@H]2N(C)C1`, the Potency was “inactive”.
For `Nc1cc(Cl)ccc1O`, the Potency was “inactive”.
In the case of `CCOP(=O)(N=C1SCCS1)OCC`, the Potency is reported as “inactive”.

From PubChem BioAssay (Tox21)
